Compounds with a hit are over-represented: about 21% of the library has one in this group of screens.
Shiga inhibitor – A qHTS for Small Molecule Inhibitors of Shiga Toxin. inhibition, % at 38.7 µM. AID 2315, 2010. Vero cells, Shiga toxin protein synthesis inhibition reporter. 290,000 compounds, 9.2% hits; in the data active means inhibition mostly above about 28%, no sharp cut-off; inactive means mostly below about 43%; further: 0% is about no effect
CHX counter – Cycloheximide Counterscreen for Small Molecule Inhibitors of Shiga Toxin; max response, %; 300,000 compounds, 12% hits; AID 2314, 2010; cell reporter, cycloheximide protein synthesis inhibition counterscreen; in the data active means max response mostly above about 13%, no sharp cut-off; inactive means mostly below about 14%; further: read at 38.3 µM for the half of the compounds with a filed dose; 0% is about no effect
Pf growth 96h – Primary qHTS for delayed death inhibitors of the malarial parasite plastid, 96 hour incubation; 320,000 compounds, 6.9% hits; Potency, µM (doses to about 28.7 µM), for the others: top-dose activity change, negative = inhibition, hits mostly inhibitors; AID 504834, 2011; P. falciparum luciferase reporter growth, 96 h; further: potency means the concentration at half of the fitted maximal effect; on the % scale 0 is the no-effect control and ±100 the full control effect
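Erythrocytes infected with luciferase-expressing P. falciparum were dispensed at 2% hematocrit and 0.05% parasitemia (final), then incubated with compounds 96 hours at 37 C in 5% CO2. Luminescence after detection reagent addition reported growth.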
HCMV antiviral – qHTS Assay for inhibitors of the human cytomegalovirus (HCMV); AID 1259415, 2018; activity change, negative = inhibition, % at 57.5 µM; HFF cells, HCMV-luciferase reporter, 72 h; hits give low values; 410,000 compounds, 4.5% hits; in the data active means activity change below about -60%; inconclusive means no clear call, values can overlap the other calls; inactive means above about -39%; further: on the % scale 0 is the no-effect control and ±100 the full control effect
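Cell-based, HFFs, 1000 cells/well, 16 h 37C; cpds in DMSO + HCMV-luc, MOI 1 PFU/cell; 72 h 37C; OneGlo luminescence after 5 min RT; norm. to buffer vs Salinomycin 10uM.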
HCV inhibitor – qHTS Assay for Inhibitors of Hepatitis C Virus (HCV); Huh7.5.1 HCVcc-Cre infection, luciferase reporter, 44 h; Potency, µM (series often up to 41.8 µM), inactives show at the highest dose activity change, negative = inhibition, usual class: inhibitors; 340,000 compounds, 3.4% hits; further: potency means the concentration at half of the fitted maximal effect; on the % scale 0 is the no-effect control and ±100 the full control effect
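Infectious HCVcc-Cre (~0.5 moi) was added to cells just after compound, with cells seeded 4 h earlier at 1,000 per well. Luciferase activity after 44 h culture reported infection; substrate was incubated 15 min at room temperature before reading.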
Pf growth 48h – Primary qHTS for delayed death inhibitors of the malarial parasite plastid, 48 hour incubation. P. falciparum luciferase growth in erythrocytes, 48 h. Potency, µM (doses to about 28.7 µM), without a hit: top-dose activity change, negative = inhibition, actives largely listed as inhibitors. 310,000 compounds, 5.9% hits; further: potency means the concentration at half of the fitted maximal effect; on the % scale 0 is the no-effect control and ±100 the full control effect
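Luminescence readout; reporter = integrated firefly luciferase in P. falciparum. RBC culture at 2% hematocrit, 0.1% parasitemia final, 37 C/5% CO2; decreased signal taken as growth inhibition.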
* marks the source's active call; other numbers are inactive results; ? = inconclusive; / = not tested or not shown. Unless noted, the call rests on the fitted dose curve; in most records, active means well fitted inhibition curve with a large enough effect; inconclusive means small, poorly fitted or top-dose-only effect, or another doubt; inactive means no such curve, though single readings can be large or run the other way.

SMILES | Shiga inhibitor | CHX counter | Pf growth 96h | HCMV antiviral | HCV inhibitor | Pf growth 48h
CCCN(C(=O)Cc1csc(-c2ccccc2)n1)C1CCS(=O)(=O)C1 (stereo not given) | / | / | -27% | 0 | 2% | -25%
O=C(Nc1ccccc1)c1cc2n(n1)C(C(F)(F)F)CC(C1CC1)N2 (stereo not given) | 58* | 36* | 21% | -6 | -8% | 33%
CC(SCc1ccccc1)C(=O)Nc1ccccc1 (stereo not given) | 0 | 2 | ? | -20 | 5% | ?
CCS(=O)(=O)c1ncc(Cl)c(C(=O)Nc2ccccc2OC)n1 | / | 11 | 45% | -20 | ? | 18%
Cc1ccc(-c2c(C#N)c(N)n3c(nc4ccccc43)c2C#N)cc1 | 3 | -2 | 0% | -72* | ? | ?
Cc1ccc(N2C(=O)c3ccccc3C2Nc2cccnc2)nc1 (stereo not given) | 46 | 36* | -1% | 51 | -11% | 23%
COc1ccc(NS(=O)(=O)c2cccc(C(=O)N3CCC3)c2)cc1 | / | / | -3% | -15 | ? | -1%
CCCCCC(=O)NNC1CC(=O)N(c2cccc(OCC)c2)C1=O (stereo not given) | -2 | -1 | ? | 16 | -2% | 27%
CC(=O)N1CCc2cc(S(=O)(=O)NC(Cc3ccccc3)C(=O)NCc3ccccc3Cl)ccc21 (stereo not given) | / | / | / | -13 | / | /
Cn1ccc(NS(=O)(=O)c2cc(Br)ccc2Br)n1 | / | / | 5% | -15 | 15% | -2%
CC(=O)Nc1ccc(NC(=O)C2C3C=CC(C3)C2C(=O)O)cc1 (stereo not given) | -2 | -3 | 1.7µM* | 40 | 14% | 6%
COc1ccc(CNC(=O)c2ccc3ccccc3n2)cc1 | 63 | 26* | ? | 100 | -9% | ?
CCOc1ccc(/C(O)=C2/C(=O)C(=O)N(CCCn3ccnc3)C2c2cccs2)cc1Cl (stereo not given) | 63* | 47* | ? | 15 | 2% | -11%
COc1ccc(-c2c(C3C4C=CCC(C)C4C(=O)N3Cc3ccccc3)ccc3ccccc23)cc1OC (stereo not given) | 20 | 6 | / | / | / | /
N#Cc1cc(C#N)c(SCC(=O)N2CC(=O)Nc3ccccc32)nc1N | / | / | ? | -15 | ? | ?
CC(=O)c1cccc(N(C(=O)Cn2nnc3ccccc32)C(C(=O)NCc2ccccc2)c2ccc(F)cc2)c1 (stereo not given) | / | / | / | -30 | / | /
COc1ccccc1NC(=O)c1sc2nc(C)c(C(=O)Nc3ccc(C)cc3C)c(-c3ccc(C)o3)c2c1N | / | / | / | -3 | / | /
CCOC(=O)c1c(C)sc(-c2c(-c3ccc(OC)c(F)c3)[nH]c3c2c(=O)[nH]c(=O)n3C)c1O | / | / | / | 2 | / | /
Cc1ccc(S(=O)(=O)Nc2cccc(-c3ccc(N4CCCCCC4)nn3)c2)cc1C | 115* | 39* | 13µM* | -9 | ? | 22%
COc1ccc(OC)c(NC(=O)c2cnc(Nc3ccccc3OC)c3ccccc23)c1 | -3 | -5 | 17% | -39 | ? | 10µM*
O=C(O)c1cccc(OCc2ccccc2Cl)c1 | 122* | 111* | ? | 92 | 14% | 100%
COc1ccc(OC(=O)N(C)C[C@H]2OCc3cn(nn3)CCCC(=O)N([C@H](C)CO)C[C@@H]2C)cc1 | / | / | / | 7 | / | /
Cc1cccc(C(=O)Nc2sc(-c3ccccc3)cc2C(=O)O)c1 | 127* | 46* | 237% | 25 | 13% | 138%
O=C(N/N=C/c1cccnc1)c1cccc(NC(=O)c2cccc(Br)c2)c1 | 11 | 14 | -15% | 8 | -20% | -23%
COc1ccc2c(c1)OC[C@H]1[C@H]2N2C(=O)CN(Cc3ccc(C)cc3)C(=O)[C@@]2(C)[C@H]1c1ccccc1 | / | / | ? | -12 | 11µM* | ?
S=C(NC1CCCCC1)N1CCOCCOCCN(C(=S)NC2CCCCC2)CCOCCOCC1 | -5 | -3 | 10µM* | -78* | -17% | ?

Compound activity: PubChem BioAssay, National Center for Advancing Translational Sciences (NCATS)
